This is one part of a sample in which hits are shown more often than they occur.
RMI FANCM FP: inhibitors of human RMI core complex binding to FANCM MM2 | Fluorescence polarization, RMI core complex with F-MM2 peptide; active compounds read low | FP signal (polarization) at 33 µM | hit rate 0.58% among 70,000 | AID 1159607; in the data active = FP signal below about 40
A number is an active result; 0 = inactive; ! = repeats disagree.

SMILES	RMI FANCM FP
CCOc1cc(C(=O)Nc2nc3ccc(C(=O)OC)cc3s2)cc(OCC)c1OCC	0
COc1ccc(Oc2ccc([N+](=O)[O-])c3nonc23)cc1	4
O=C(Cc1nc(-c2ccncc2)n[nH]1)NC1CCCC1	0
CC(CCC(=O)N/N=C/c1c[nH]c2ccccc12)C1CCC2C3C(O)CC4CC(O)CCC4(C)C3CCC12C (stereo not given)	21
Cc1sc(N=Cc2ccco2)c(C#N)c1C	-16
COc1cccc(C(=O)Nc2nc3c(Br)cccc3s2)c1OC	0
CCc1nn(C)c2c(=O)c(=O)c2n(C)[nH]1	32
COc1ccc(CCC(=O)NCC(c2ccsc2)N2CCc3ccccc3C2)cc1 (stereo not given)	0
CS(=O)(=O)N1CCN(c2ccc3nncn3n2)CC1	0
CCOC(=O)/C(C#N)=C/c1ccc(OC)s1	0
COc1ccc(-c2noc(CSc3nc4ccsc4c(=O)n3C)n2)cc1OC	0
O=C(CSc1nc2ccccc2o1)N1CCOCC1	0
CC(C)(C)C(=O)Nc1sc2c(c1C#N)CCCC2	0
CC1=CC(=NS(=O)(=O)c2cccc([N+](=O)[O-])c2)C=CC1=O	-23
COC(=O)Cn1c(=NC(=O)c2ccnn2C)sc2cc3c(cc21)OCO3	0
Cc1nc2sc3c(c2c(=O)o1)CCCC3	0
CN(C)C(CNC(=O)c1cccs1)c1cccc2ccccc12 (stereo not given)	0
CC(/C=C1\SC(=O)N(CC(=O)Nc2ccc(O)cc2)C1=O)=C\c1ccccc1	0
O=C(Nc1ccc2ncsc2c1)C1CCCCC1	0
COc1cc(OC)cc(C(=O)NCC(c2cccc3ccccc23)N(C)C)c1 (stereo not given)	54
COc1cc(NC(=O)NCC(c2ccc3c(c2)CCCN3C)N2CCCC2)cc(OC)c1 (stereo not given)	0
O=C(COc1ccc(Cl)cc1Cl)N/N=C\c1ccc(Cl)o1	0
CCN1C(=O)NC2(CCN(S(=O)(=O)N(C)C)CC2)C1=O	0
O=C1C=CC(=NS(=O)(=O)c2cc([N+](=O)[O-])ccc2Cl)C=C1	0
N[C@H](CO)C(=O)O	0
SMILES	RMI FANCM FP
CC(/C=C1\SC(=S)N(CC(=O)N2c3ccccc3Sc3ccccc32)C1=O)=C\c1ccccc1	0
CCCN1CCCc2cc(CCNC(=O)COc3ccccc3F)ccc21	0
COc1cccc(OC)c1C(=O)N[C@@H]1C(=O)N2[C@@H]1SC(C)(C)[C@@H]2C(=O)O	0
CCCSc1nnc(NC(=O)NC2CCCCC2)s1	0
COc1ccc(C(c2c(C)[nH]c3ccccc23)c2c(C)[nH]c3ccccc23)c(OC)c1	16
CC1Sc2sc(=S)sc2SC(C)(C)C1=O (stereo not given)	0
O=C(c1cc(Cl)ccc1Cl)N1CCN(Cc2nc(-c3ccco3)cs2)CC1	0
COc1ccc(-c2cc(-c3cccs3)nc(SCC(=O)Nc3ccc4c(c3)OCCO4)c2C#N)cc1OC	0
CCOC(=O)c1c(N=c2oc3c(OC)cccc3cc2C(=O)Nc2ccc(C)cc2)sc2c1CCCC2	0
COc1ccc(Oc2ccc([N+](=O)[O-])cc2-c2nc(-c3ccccn3)no2)cc1	0
O=C(Cn1cnc2ccccc21)N1CCOCC1	0
CC(=O)N1CCc2c(sc(NC(=O)COc3ccc(Cl)cc3Cl)c2C#N)C1	0
COCCN1CCC(CNC(=O)C(=O)Nc2cccc(Cl)c2C)CC1	0
COC(=O)c1ccc2nc(NC(=O)c3ccnn3C)sc2c1	0
COc1ccc2sc(NCC3CCCO3)nc2c1 (stereo not given)	0
COc1ccc(-c2cc(-c3ccccc3)nc3sc(C(=O)NCC4CCCO4)c(N)c23)cc1 (stereo not given)	9
CCOC(=O)c1sc(NC(=O)c2cc([N+](=O)[O-])cc([N+](=O)[O-])c2)nc1-c1ccccc1	0
CCOC(=O)/C(C#N)=C/c1ccc(-c2cccs2)s1	0
Cc1c(O)ccc2c(CN3CCC4(CC3)OCCO4)cc(=O)oc12	25
CCOc1ccc(CC(=O)NCCn2nc(-c3cccs3)ccc2=O)cc1	0
O=[N+]([O-])c1cccnc1Sc1nccc(-c2ccco2)n1	0
CC1(C)CC(=O)c2c(nc3sc(C(=O)NCC4CCCO4)c(N)c3c2-c2ccccc2)C1 (stereo not given)	0
Cc1nnc(-c2cn(CC(=O)N3CCCc4ccccc43)c3ccccc23)o1	0
COc1cc(OC)cc(-c2noc(-c3sccc3S(=O)(=O)N(C)c3ccc(F)c(F)c3)n2)c1	0
Cn1c(=O)c2c(O)c(C=Nc3cccc([N+](=O)[O-])c3)c(=O)n(C)c2n(C)c1=O	28
SMILES	RMI FANCM FP
CCOC(=O)N1CCN(C(=O)CSc2nc3c(c(=O)n2-c2ccc(OCC)cc2)SCC3)CC1	0
Cc1ccc(S(=O)(=O)N(C)c2ccc(OCC(=O)N3CCOCC3)cc2)cc1	0
N#C/C(=C\c1ccc([N+](=O)[O-])cc1)c1nc2ccccc2[nH]1	0
Cc1ccc(C(C)C)c(OCCn2c(CO)nc3ccccc32)c1	0
COc1ccc(C(=O)Nc2nnc(SCC(=O)NC3CCCCC3)s2)c(OC)c1	0
C=CCNC(=S)NNc1ccc([N+](=O)[O-])cc1	0
O=C(Cn1cnc2c(-c3ccc(Cl)cc3)csc2c1=O)N1CCN(c2ccc(F)cc2)CC1	0
Cc1nc(Cl)c2c3c(sc2n1)CCCC3	0
O=c1c2nc(N3CCOCC3)sc2c(-c2ccccc2)nn1Cc1cccc2ccccc12	0
N#Cc1c(N)sc(=S)c2c1CCCC2	7
CC(=O)C1C(=O)c2cccc([N+](=O)[O-])c2C1=O (stereo not given)	0
CCOC(=O)c1c(NC(=O)c2cc(S(=O)(=O)C(C)C)c(SC)s2)sc(C)c1C	37
CCCCN(C)c1nc2ccccc2nc1S(=O)(=O)Cc1ccc(Cl)cc1	0
O=Cc1cnc2ccccc2n1	0
O=C(Nc1ccc(-c2ccc(N3CCOCC3)nn2)cc1)c1ccccc1[N+](=O)[O-]	0
Cc1cc(-c2nnc(NC(=O)CS(=O)(=O)c3ccc(F)cc3)o2)nn1C	0
C=CCN1C(=O)C(C)(C)COc2cc(NS(=O)(=O)c3ccc(Br)cc3)ccc21	0
O=C(CCCSc1ccc(NC(=O)c2cccs2)nn1)NCc1cccs1	0
CN(C)C(CNC(=O)C(=O)Nc1ccc(OC(F)(F)F)cc1)c1ccco1 (stereo not given)	0
CSc1ccccc1NC(=O)C(=O)NCCc1ccc(Cl)cc1	0
Cc1cccc(-c2noc(CCn3c(=O)[nH]c4ccccc4c3=O)n2)c1	0
COCCN1CCCc2ccc(NS(=O)(=O)c3ccc(OC)cc3)cc21	0
CCOC(=O)c1c(NC(=O)CN2CCCCC2)sc(Cl)c1-c1ccccc1	0
Nc1ncncc1-c1ccc(Cl)cc1	0
CCCN1CCCc2cc(CCNC(=O)C(=O)NC(C)C)ccc21	0
SMILES	RMI FANCM FP
COc1ccc(-c2cc(-c3ccc(Cl)cc3)nc3sc(C(=O)N4CCOCC4)c(N)c23)cc1	-18
COCCN1CCCc2ccc(NS(=O)(=O)c3ccc(C(C)(C)C)cc3)cc21	0
Cc1coc(C)c1C(=O)NC1CCCC1	0
COC(=O)c1ccc(C(=O)OC)c(NC(=O)c2nn(-c3ccccc3)c(=O)cc2OC)c1	0
COc1ccc(CCN2CCC(Nc3nc4ccccc4n3Cc3ccc(F)cc3)CC2)cc1	20!
O=C(Nc1ccc(Cl)c(Cl)c1)Nc1c2ccccc2nc(=O)n1Cc1cccnc1	0
Cc1ccc(C)c(-c2nnc(NC(=O)c3ccc(S(=O)(=O)N4CCc5ccccc54)cc3)o2)c1	18
CCCN1CCCc2cc(CCNC(=O)c3ccccc3OCC)ccc21	23
COc1ccc(N2CCN(Cc3cc(=O)oc4c3ccc3ccccc34)CC2)cc1	0
CS(=O)(=O)c1cccc(-c2nnc(NC(=O)c3ccc(S(=O)(=O)N4CCc5ccccc5C4)cc3)o2)c1	0
Cc1cc(=O)oc2cc(O)c(O)cc12	10
